# In all, about 4,500 sequences were measured (“log2 normalized fluorescence”: median about -0.34, highest 2% from about 3.3 on). The sample holds the highest values, similar sequences and a random draw of the others, so the mix is not that of the screen.
# Target: MAX:MAX (p21) (human, UniProt P61244-2 1-151)
# Test: protein-binding microarray (anti-MAX antibody); PBM: 15 mM Tris-HCl pH 7.5, 100 mM KCl, 0.075% NP40, 7.5 mM beta-mercaptoethanol, 375 ng/ul BSA, 8 ng/ul poly(dA-dT):(dA-dT), 550 ng complex, 60 min, room tempe; high values mean tight binding
# Settings: protein: recombinant; tags: 6xHis; chain copies: 2; label: 3' end of printed strand (linker) attached to glass slide; dsDNA, one strand shown
# Summary of the method: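 A custom Agilent glass array held ~5000 unique 12-nt sequences in triplicate spots, made double-stranded by primer extension. His-tagged human MYC:MAX or MAX:MAX dimers (550 ng, produced in E. coli) were applied for 60 min at room temperature in Tris-KCl buffer, pH 7.5, with NP40, BSA and poly(dA-dT) competitor. Anti-MAX and secondary antibodies detected bound protein, with scanning at 543 nm, and binding is given as log2 normalized fluorescence.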
# Sequence of MAX:MAX (p21) (P61244 other isoform, or with tags, fused parts or gaps): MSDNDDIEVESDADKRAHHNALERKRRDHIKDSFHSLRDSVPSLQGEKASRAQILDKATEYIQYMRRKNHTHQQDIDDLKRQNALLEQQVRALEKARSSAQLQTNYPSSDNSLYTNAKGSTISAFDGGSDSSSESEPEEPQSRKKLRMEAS
row,Sequence,binding signal
1,CCGGCTGAGGAGGCGTATTAATAGCTAAGATTACTATATCGACG,-0.734 log2 normalized fluorescence
2,CCGGCTGACCGCCGGTATTAATAGCTAAGATTACTATATCGACG,-0.241 log2 normalized fluorescence
3,CCGGCTGACACGTGTTGTTAATAGCTAAGATTACTATATCGACG,3.32 log2 normalized fluorescence
4,CCGGCTGCCACGTGATATTAATAGCTAAGATTACTATATCGACG,3.13 log2 normalized fluorescence
5,CCGGCGGCCACGTGGTATTAATAGCTAAGATTACTATATCGACG,3.16 log2 normalized fluorescence
6,CCGGCTGGCGCATGGTATTAATAGCTAAGATTACTATATCGACG,3.17 log2 normalized fluorescence
7,CCGGCTGAGACACGGTATTAATAGCTAAGATTACTATATCGACG,0.481 log2 normalized fluorescence
8,CCGGCTGCCACGTGGTGTTAATAGCTAAGATTACTATATCGACG,3.07 log2 normalized fluorescence
9,CCGGCTGACACGTGAGCTTAATAGCTAAGATTACTATATCGACG,3.09 log2 normalized fluorescence
10,CCGGCTGAGAGCGTGTATTAATAGCTAAGATTACTATATCGACG,2.11 log2 normalized fluorescence
11,CCGGCTGAGACGTGGGATTAATAGCTAAGATTACTATATCGACG,0.979 log2 normalized fluorescence
12,CCGGCTGACAGAACGTATTAATAGCTAAGATTACTATATCGACG,-0.288 log2 normalized fluorescence
13,CCGGCGGACCCGTGGTATTAATAGCTAAGATTACTATATCGACG,2.46 log2 normalized fluorescence
14,CCGGCTATTACGTGGTATTAATAGCTAAGATTACTATATCGACG,1.27 log2 normalized fluorescence
15,CCGGCTGACACGTGTGGTTAATAGCTAAGATTACTATATCGACG,3.39 log2 normalized fluorescence
16,CCGGCTGACACGTGACATTAATAGCTAAGATTACTATATCGACG,3.44 log2 normalized fluorescence
17,CCGGCGACCACGTGGTATTAATAGCTAAGATTACTATATCGACG,3.3 log2 normalized fluorescence
18,CCGGCTGATGAACAGTATTAATAGCTAAGATTACTATATCGACG,-0.468 log2 normalized fluorescence
19,CCGGCGCAAACGTGGTATTAATAGCTAAGATTACTATATCGACG,2.98 log2 normalized fluorescence
20,CCGGCTGAAGCCTGGTATTAATAGCTAAGATTACTATATCGACG,0.476 log2 normalized fluorescence

row,Sequence,binding signal
1,CCGGCGGACACGCGGTATTAATAGCTAAGATTACTATATCGACG,3.26 log2 normalized fluorescence
2,CCGGCTGACACGTGCGCTTAATAGCTAAGATTACTATATCGACG,3.16 log2 normalized fluorescence
3,CCGGCTGACACGTGGCGTTAATAGCTAAGATTACTATATCGACG,3.2 log2 normalized fluorescence
4,CCGGCTGACGGACGGTATTAATAGCTAAGATTACTATATCGACG,-0.374 log2 normalized fluorescence
5,CCGGCTCACACGTGGTATTAATAGCTAAGATTACTATATCGACG,3.33 log2 normalized fluorescence
6,CCGGCTGAAGAGTGGTATTAATAGCTAAGATTACTATATCGACG,0.0783 log2 normalized fluorescence
7,CCGGCTGAGGTCTTGTATTAATAGCTAAGATTACTATATCGACG,-0.72 log2 normalized fluorescence
8,CCGGCTGACATTCAGTATTAATAGCTAAGATTACTATATCGACG,0.265 log2 normalized fluorescence
9,CCGGCGGGCACGTGGGATTAATAGCTAAGATTACTATATCGACG,3.48 log2 normalized fluorescence
10,CCGGCCGACACGGCGTATTAATAGCTAAGATTACTATATCGACG,0.94 log2 normalized fluorescence
11,CCGGCTAACACGTGGTATTAATAGCTAAGATTACTATATCGACG,3.45 log2 normalized fluorescence
12,CCGGCTGAACCGGCGTATTAATAGCTAAGATTACTATATCGACG,-0.299 log2 normalized fluorescence
13,CCGGCGAGCACGTGGTATTAATAGCTAAGATTACTATATCGACG,3 log2 normalized fluorescence
14,CCGGCTGAGTGTCGGTATTAATAGCTAAGATTACTATATCGACG,-0.348 log2 normalized fluorescence
15,CCGGCGCACACGTGGTATTAATAGCTAAGATTACTATATCGACG,3.29 log2 normalized fluorescence
16,CCGGCTGATGTTGAGTATTAATAGCTAAGATTACTATATCGACG,-0.163 log2 normalized fluorescence
17,CCGGCTGACTAGGCGTATTAATAGCTAAGATTACTATATCGACG,-0.638 log2 normalized fluorescence
18,CCGGCTGAGGACTTGTATTAATAGCTAAGATTACTATATCGACG,-0.44 log2 normalized fluorescence
19,CCGGCTGACAATGGGTATTAATAGCTAAGATTACTATATCGACG,0.0164 log2 normalized fluorescence

# Source: PMC5515408, “Sequence-specific DNA binding by MYC/MAX to low-affinity non-E-box motifs”
